Source: PubChem BioAssay (National Center for Advancing Translational Sciences (NCATS))
Most compounds without a hit are left out; they make up all but 17% or so of the library.
TDP1 cell noCPT – qHTS for Inhibitors of human tyrosyl-DNA phosphodiesterase 1 (TDP1): qHTS in cells in absence of CPT; hit rate 15% among 420,000; DT40 Tdp1-/- hTDP1 cells, no CPT, ATP luminescence, 48 h; AID 686978, 2013; Potency, µM (titrated, usually from 46.2 µM), inactives show at the top dose activity change, negative = growth inhibition, actives largely listed as inhibitors; further: on the % scale 0 is the no-effect control and ±100 the full control effect; nearly all actives have a fitted effect of over 55% in size
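DT40 Tdp1-/-;hTDP1 cells, no CPT (DMSO vehicle only), 400 cells/well; compounds pin-transferred; ≥48 hr, 37 °C; CellTiter-Glo 30 min RT dark, luminescence read.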
DT40 TDP1 CPT – DT40-hTDP1 cell growth loss with CPT | chicken DT40 Tdp1-/-;hTDP1 cells + 20 nM CPT, ATP luminescence, 48 h | Potency, µM (doses to about 46.2 µM), for inactives: at the highest dose activity change, negative = growth inhibition, actives largely listed as inhibitors | hit rate 12% among 420,000 | AID 686979; further: on the % scale 0 is the no-effect control and ±100 the full control effect; nearly all actives have a fitted effect of over 55% in size
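Chicken DT40 Tdp1-/- cells complemented with human TDP1, 400 cells/well, exposed to compounds plus 20 nM camptothecin for at least 48 h at 37 C; viability read as ATP content by CellTiter-Glo luminescence.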
ClpP mod – qHTS Assay for Activators of ClpP | ATP-dependent Clp protease proteolytic subunit (Bacillus subtilis (strain 168)), P80244 | purified B. subtilis ClpP, FRET peptide cleavage, 20 min | Potency, µM (titrated, usually from 57.5 µM), for inactives: at the top dose activity change, negative = active | hit rate 1.9% among 340,000 | AID 651965, 2013; active means well fitted falling curve with a large enough effect; inconclusive means small, poorly fitted or top-dose-only effect; inactive means no such curve, though single readings can be large or run the other way; further: the source files actives as falling curves though it sought activators and does not explain the sign; nearly all actives have a fitted effect of over 65% in size
Target sequence (P80244 whole entry, looked up): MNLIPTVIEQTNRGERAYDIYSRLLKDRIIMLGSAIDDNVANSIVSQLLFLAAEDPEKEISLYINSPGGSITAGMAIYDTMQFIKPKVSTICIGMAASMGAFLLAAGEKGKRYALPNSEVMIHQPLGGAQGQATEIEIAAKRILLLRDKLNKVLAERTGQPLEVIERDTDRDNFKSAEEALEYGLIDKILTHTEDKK
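ClpP 10 microg/mL final, pH 8 Tris/KCl buffer with BSA, glycerol, Tween-20; compound pinned in; FRET-FV substrate; RT 20 min; Ex320/Em430; ΔFRET vs ADEP 5.8 microM, DMSO, no enzyme.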
TDP1 inh – inhibitors of human tyrosyl-DNA phosphodiesterase TDP1 | Q9NUW8 | recombinant TDP1, AlphaScreen DNA substrate cleavage | Potency, µM (series often up to 130 µM), for the others: at the top dose activity change, negative = inhibition, actives largely listed as inhibitors | hit rate 0.28% among 350,000 | AID 485290; further: on the % scale 0 is the no-effect control and ±100 the full control effect; nearly all actives have a fitted effect of over 40% in size
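Here, a 5' biotin and 3' phosphotyrosine-FITC DNA oligonucleotide reports Tdp1 activity: intact substrate bridges AlphaScreen beads, while cleavage leaves a 3' phosphate and drops signal. All incubations at room temperature.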
* = called active by the depositor; ? = inconclusive; . = no result given; [ ] = another dose, or the depositor's remark. Unless noted, the call rests on the fitted dose curve; in most records, active means well fitted curve in the direction sought with a large enough effect; inconclusive means small, poorly fitted or top-dose-only effect, or another doubt; inactive means no such curve, though single readings can be large; an effect the other way counts as inactive or inconclusive. Potency means the concentration at half of the fitted maximal effect.

SMILES | TDP1 cell noCPT | DT40 TDP1 CPT | ClpP mod | TDP1 inh
O=C(NCCN1CCCC1)C(c1ccccc1)c1ccccc1 | 19% | 2% | -2% | .
O=C(NNCS(=O)(=O)O)c1ccncc1 | 0% | 2% | . | .
O=C(Nc1cccc(Cl)c1)c1ccc(NCCCN2CCOCC2)c([N+](=O)[O-])c1 | 29µM* | ? | -1% | 9%
O=S(=O)(Nc1nc(SCc2ccc(Cl)cc2)n[nH]1)c1ccc(F)cc1 | ? | ? | 18µM* | 7%
COc1cc(NC(=O)c2ccccc2F)ccc1NC(=O)c1cc2ccccc2o1 | -29% | ? | . | 1%
NC(=S)N/N=C/c1ccc2cccc(OCc3ccccc3)c2n1 | 29µM* | ? | . | .
CCOC(=O)c1sc2ccccc2c1S(=O)(=O)Nc1c(C)cccc1C | ? | ? | -3% | 7%
COc1cccc([C@@H]2Oc3ccc(Br)cc3C(=O)[C@H]2O)c1 | . | . | . | 5%
Cc1nonc1C(=O)N/N=C/c1cc2c(cc1Br)OCO2 | 14% | -23% | -4% | 0%
CCN(CC)C(=O)CSc1nc(-c2cccs2)cc(-c2cccs2)c1C#N | ? | 23µM* | 25µM* | -5%
CC(C)[C@@H](C)/C=C/[C@@H](C)[C@H]1CC[C@H]2/C(=C/C=C3\C[C@@H](O)CC[C@@H]3C)CCC[C@]12C | 17µM* | ? | . | .
O=C(CSC1=Nc2ccccc2C2=NC(CCC(=O)NC3CCCCC3)C(=O)N12)Nc1cccc(C(F)(F)F)c1 (stereo not drawn) | 23µM* | ? | ? | -2%[12.3 µM]
COc1ccc(Cn2c(=O)[nH]c3cc(C(=O)N4CCN(c5cc(Cl)ccc5C)CC4)ccc3c2=O)cc1 | 15µM* | 15µM* | 0% | 3%
O=C(c1cnccn1)N1CCC2(CC1)CN(Cc1cc(C(F)(F)F)cc(C(F)(F)F)c1)C2 | -20% | 3% | . | .
CSc1nc(C(=O)N2CCOc3ccc(CN4CCN(Cc5ccccn5)CC4)cc3C2)cs1 | -12% | 19%[9.04 µM] | . | .
COc1ccc(C(=O)N2CCN(c3cccc(Cl)c3)CC2)c(OC)c1 | 12µM* | 16µM* | 1% | 7%
COC(=O)C1=CN(Cc2ccc(F)cc2)C=C(C(=O)OC)C1c1ccc(O)c(OC)c1 | ? | ? | -17% | 4%
Cc1cc(C(=O)CSc2nnc(NCc3ccccc3)s2)c(C)n1C | 13µM* | 10µM* | -1% | 6%
Cc1nc(C(=O)Nc2ccccc2)sc1C(=O)Nc1ccccc1 | ? | 18µM* | . | .
CCN(CC)c1cc2c(cc1F)c(=O)c(S(=O)(=O)c1ccc(OC)cc1)cn2Cc1ccccc1 | 23µM* | ? | 32µM* | 1%
CCOC(=O)c1cc(S(=O)(=O)N2CCN(c3ccccc3F)CC2)[nH]n1 | ? | ? | 3% | -1%
C[C@H](NC(=O)c1nc[nH]c1C(=O)N[C@@H](C)C(=O)OCc1ccccc1)C(=O)OCc1ccccc1 | -8% | -4% | 0% | .
COc1ccc2[nH]c(=O)c(CN(Cc3ccc4c(c3)OCO4)C(C)=O)cc2c1 | -7% | ? | -19% | 5%
CNC(=O)C1CCC(Cn2c(=O)c3sccc3n(CC(=O)NCc3cccc(OC)c3)c2=O)CC1 (stereo not drawn) | -12% | -6% | -2% | 5%
O=C(Cc1cccc2ccccc12)N/N=C/c1ccc2cccc(O)c2n1 | 15µM* | ? | . | 8%
SMILES | TDP1 cell noCPT | DT40 TDP1 CPT | ClpP mod | TDP1 inh
Cc1nc(-c2ccc(S(=O)(=O)NCc3ccc(OC(C)C)cc3)cc2)co1 | 26µM* | ? | -3% | 9%
CCNc1nc(N)nc(-c2cc(Cl)ccc2O)n1 | 21µM* | ? | 0% | 3%
CC(NC(=O)c1ccco1)C(=O)N1CCN(c2ccccc2)CC1 (stereo not drawn) | -15% | 10% | 1% | 2%
CC(=O)Nc1ccc(NC(=O)C2(C)Cc3c(-c4cccc(C(F)(F)F)c4)ccnc3O2)cc1 (stereo not drawn) | ? | ? | 1% | .
O=C(/C=C/c1ccc2ccccc2n1)N1CCN(S(=O)(=O)c2ccccc2F)CC1 | 18µM* | 23µM* | -6% | 1%
O=C(Nc1cc(C(F)(F)F)ccc1Cl)[C@H](O)CCc1ccccc1 | . | . | . | -7%
O=C(Cc1csc2ccccc12)NCc1cccc(Br)c1 | 21µM* | 16µM* | -4% | -3%
COc1cc(S(=O)(=O)N2CCOCC2)ccc1NC(=O)COC(=O)c1cc(OC)c(OC)c(OC)c1 | ? | -18% | -1% | 0%
COc1ccc(/C=N/NC(=O)Nc2cccc3nsnc23)c(OC)c1 | 10µM* | 12µM* | 43% | -8%
O=C(Cc1cccs1)NCCS(=O)(=O)N1CCN(c2ccccc2F)CC1 | 5.8µM* | 7.3µM* | -6% | .
O=C(N=Nc1c(O)[nH]c2ccc(F)cc12)c1ccc(NS(=O)(=O)c2cccs2)cc1 | 10% | 33% | 0% | -21%
CC1(C(=O)NS(=O)(=O)C2CC2)CCN(C(=O)COCc2ccccc2)C1 (stereo not drawn) | 4% | 7% | 0% | .
Cc1cc(OCC(=O)N(C)Cc2ccccc2)ccc1Br | 23µM* | ? | 1% | .
COc1ccc(Cl)cc1NC(=O)CSc1nnc(Cc2cccn2C)n1-c1ccc(F)cc1 | ? | 26µM* | 5% | .
Cc1cc(C)cc(NC(=O)C2CCN(S(=O)(=O)c3cccc(-c4noc(C)n4)c3)CC2)c1 | 21µM* | 16µM* | 0% | 5%
c1cc(-c2sc(-c3ccncc3)c(-c3ccncc3)c2-c2ccncc2)ccn1 | 10µM* | ? | . | .
Cc1nc2c(nnn2Cc2ccccc2)c(=O)[nH]1 | ? | 23µM* | . | -5%
N=c1oc2ccc3ccccc3c2cc1-c1nc(-c2ccccc2)cs1 | ? | ? | 0% | 5%
COc1ccc(NC(=O)N2CCN(S(=O)(=O)c3ccc4c(ccn4C)c3)CC2)cc1OC | -3% | -17% | -2% | 8%
C=CCn1c(=NC(=O)c2ccccc2[N+](=O)[O-])sc2cc(S(C)(=O)=O)ccc21 | 21µM* | 16µM* | -2% | 3%
COCOCCn1cc(CN2CCS(=O)(=O)N(Cc3ccc(-c4ccc(OC)cc4)cc3)C(C(C)C)C2=O)nn1 (stereo not drawn) | 16µM* | 15µM* | 0% | .
CC(C)Oc1ccc(C(=O)Nc2ccc(-c3nc4ccccc4s3)cc2)cc1 | ? | 10µM* | -20% | 6%
